Shown are actives, neighbours in structure and some others; about 11% of the full set was active somewhere.
IL-1B inflam inh – qHTS for Inhibitors of Inflammasome Signaling: IL-1-beta AlphaLISA Primary Screen. THP-1 LPS/ATP IL-1B secretion, AlphaLISA, 16 h; active compounds read low. activity change, % at 57.5 µM. 4.7% of 360,000 active. AID 743279, 2014; in the data active means activity change below about -50%; inconclusive means mostly about -30% to -49%; further: on the % scale 0 is the no-effect control and ±100 the full control effect
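Secreted IL-1B measured by AlphaLISA bead assay after 16 h compound exposure of THP-1 cells; compounds (final up to 57.5 uM) added 1 h before LPS (250 ng/mL) and ATP (1.25 mM) stimulation; lower signal means less secretion.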
MCF10A rereplic – A quantitative high throughput screen for small molecules that induce DNA re-replication in MCF 10a normal breast cells; MCF 10A DNA re-replication, Hoechst nuclear intensity, 48 h; Potency, µM (top dose mostly 46.1 µM), for inactives: at the highest dose activity, positive = re-replication, hits mostly activators; 2.9% of 350,000 active; further: potency means the concentration at half of the fitted maximal effect; % of control where 0% means no effect; nearly all actives have a fitted effect of over 50% in size
RORgamma inh – qHTS for inhibitors of ROR gamma transcriptional activity. Potency, µM (top dose mostly 53.6 µM), for inactives: at the top dose activity change, negative = inhibition, hits mostly inhibitors. 5.4% of 310,000 active. Drosophila S2 Gal4-RORgamma UAS-luciferase reporter, 20 h; further: potency means the concentration at half of the fitted maximal effect; on the % scale 0 is the no-effect control and ±100 the full control effect; nearly all actives have a fitted effect of over 60% in size
Target sequence (P51450 whole entry, looked up, the tested form may be a part): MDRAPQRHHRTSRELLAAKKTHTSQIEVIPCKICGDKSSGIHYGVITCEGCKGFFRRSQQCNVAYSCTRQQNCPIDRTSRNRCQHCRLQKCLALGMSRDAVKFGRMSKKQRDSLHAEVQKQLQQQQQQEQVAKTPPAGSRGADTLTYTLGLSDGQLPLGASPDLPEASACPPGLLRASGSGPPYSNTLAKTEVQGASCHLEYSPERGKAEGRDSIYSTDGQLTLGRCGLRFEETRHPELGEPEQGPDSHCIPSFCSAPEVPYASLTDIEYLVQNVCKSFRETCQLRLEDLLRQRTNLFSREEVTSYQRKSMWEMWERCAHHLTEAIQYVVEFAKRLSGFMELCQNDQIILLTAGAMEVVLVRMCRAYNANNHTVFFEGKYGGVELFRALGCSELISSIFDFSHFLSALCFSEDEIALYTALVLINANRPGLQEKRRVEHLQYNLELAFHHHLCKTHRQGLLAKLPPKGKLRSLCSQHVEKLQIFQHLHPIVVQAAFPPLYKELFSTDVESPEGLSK
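Read-out: Photinus luciferase luminescence; inhibitors lower reporter signal. Insect Schneider cells with Gal4-ROR gamma fusion under metallothionein promoter, UAS reporter; 700 uM final copper sulfate induction, 20 hr, ambient temperature.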
VP16 counter – VP16 counterscreen qHTS for inhibitors of ROR gamma transcriptional activity; Potency, µM (top dose mostly 53.6 µM), without a hit: top-dose activity, negative = inhibition, usual class: inhibitors; 3.5% of 310,000 active; Drosophila S2 Gal4-VP16 UAS-luciferase, luminescence, 20 h; AID 2546, 2010;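 further: Gal4-VP16 expression switched on by copper sulfate through the metallothionein promoter; potency means the concentration at half of the fitted maximal effect; on the % scale 0 is the no-effect control and ±100 the full control effect; nearly all actives have a fitted effect of over 50% in size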
SW480 rerep – A quantitative high throughput screen for small molecules that induce DNA re-replication in SW480 colon adenocarcinoma cells; 1.8% of 340,000 active; Potency, µM (doses to about 46.1 µM), inactives show at the top dose re-replication activation, hits mostly activators; AID 624297, 2012; SW480 DNA re-replication, Hoechst DNA content imaging, 48 h; further: potency means the concentration at half of the fitted maximal effect; % of control where 0% means no effect; nearly all actives have a fitted effect of over 55% in size
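Per well, 250 cells were exposed to pinned compound for 48 hr. Nuclear DNA was visualised with Hoechst (40 min, 37 C) and total object intensity recorded by fluorescence scanning.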
An asterisk follows results filed as active; ? = inconclusive; . = no result shown; [ ] = remark or other dose. Unless noted, the call rests on the fitted dose curve; in most records, active means well fitted curve in the direction sought with a large enough effect; inconclusive means small, poorly fitted or top-dose-only effect, or another doubt; inactive means no such curve, though single readings can be large; an effect the other way counts as inactive or inconclusive.

SMILES | IL-1B inflam inh | MCF10A rereplic | RORgamma inh | VP16 counter | SW480 rerep
CCn1c(C(c2ccccc2)c2ccccc2)n[nH]c1=S | 6.4 | -11.0% | ? | ? | -0.2%
O=C(NC(=S)N1CCCC1)c1cccc([N+](=O)[O-])c1 | 5.3 | -2.7% | 2µM* | 0.708µM* | -15.5%
COc1ccc2nc(Sc3c([N+](=O)[O-])nc(C)n3Cc3ccccc3)[nH]c2c1 | -80.2* | ? | ? | -25.0% | ?
O=C1N/C(=N/NC(=O)c2cccc3ccccc23)S/C1=C\c1ccccc1OCc1ccccc1 | 18.9 | 23.1µM* | 0.631µM* | ? | 5.0%
Cc1ccc(Sc2ccc(NC(=O)CCl)cc2)cc1C | -79.4* | ? | ? | ? | ?
Cc1ccc2sc(N(CCCN(C)C)C(=O)c3ccc(S(=O)(=O)N4CCc5ccccc5C4)cc3)nc2c1C | -82.4* | ? | . | . | 3.66µM*
CN(Cc1ccc(Cl)cc1)C(CCc1ccccc1)C(=O)NC1CCCCC1 (centres undefined) | 43.2 | . | . | . | .
O=C(NCCCN1CCOCC1)c1cc(-c2cccc(Br)c2)nc2ccccc12 | -64.4* | 3.0% | -42.5% | -17.9% | -1.8%
C/C(=N\NC(=O)c1cc(-c2cccc(OC(C)C)c2)nc2ccccc12)c1cccnc1 | -2.8 | 17.5% | -127.9% | ? | 9.3%
CC(NC(=O)c1ccc(S(=O)(=O)C(F)F)cc1)c1ccccc1 (centres undefined) | -5.8 | 2.2% | 17.2% | -3.5% | -0.8%
COc1ccc(CNC(=O)CN(C(=O)CCC(=O)Nc2nccs2)c2ccccc2C)cc1 | -21.1 | 3.9% | 1.4% | -7.0% | -3.7%
Cc1cccc(C)c1NC(=S)NCCSc1ccc(Cl)cc1 | -72.1* | ? | 2.51µM* | ? | -11.1%
Fc1cccc(Nc2c3c(nc4ccccc24)CCC3)c1 | ? | 6.1% | 9.9% | -14.1% | -1.1%
C=CCn1c(C)nnc1SCC(=O)N1c2ccccc2NC(=O)C1(C)C | -1.6 | . | . | . | .
CCCc1cc(NC(=O)CCl)n(-c2ccccc2)n1 | -99.4* | ? | ? | 20µM* | ?
CC1CN(CC(O)COC(c2ccc(Cl)cc2)c2ccc(Cl)cc2)CC(C)O1 (centres undefined) | -28.8 | 7.31µM* | 17.8% | 1.1% | -6.8%
O=C(NCC1CCCO1)c1cccc2c1C(=O)c1ccc(N3CCC(Cc4ccccc4)CC3)cc1S2(=O)=O (centres undefined) | 43.0 | 3.66µM* | . | . | 2.5%
CCOc1ccc(-c2nnc(NC(=O)Cc3ccc(OC)cc3)o2)cc1 | -4.5 | ? | 1.78µM* | 4.47µM* | -4.2%
Oc1ccc(Br)cc1-c1nc2cnccn2c1NC1CCCCC1 | -70.3* | 7.6% | 12.6µM* | ? | ?
Cc1ccc(CNn2cn[nH]c2=S)cc1 | 0.0 | -2.2% | . | . | -11.4%
Cc1ccc(-c2nc(-c3ccccc3)no2)c(Cl)c1 | 16.5 | 13.7% | 10µM* | 7.08µM* | 3.3%
COc1cccc(-c2ccc3ncnc(NCc4cnc(C)cn4)c3c2)c1 | . | . | -2.4% | ? | .
O=C(CCN1C(=O)/C(=C\c2ccccc2)SC1=S)NNC(=O)c1ccncc1 | -13.2 | -0.2% | -20.8% | 2.7% | ?
c1ncc(-c2ccc3c(c2)OCO3)c(NCCc2cnc[nH]2)n1 | . | . | -5.5% | 4.4% | .
Cc1cccc(N2CCN(C3C(=O)Nc4ccccc4-n4nnnc43)CC2)c1C (centres undefined) | 29.4 | . | . | . | .
SMILES | IL-1B inflam inh | MCF10A rereplic | RORgamma inh | VP16 counter | SW480 rerep
O=C(CN1C(=O)C(=O)N(Cc2ccccc2)C1=O)Nc1ccc(OC(F)F)cc1 | -1.4 | 2.2% | . | . | -2.7%
c1ccc2c(C3=NNC(=NC4CC4)SC3)c[nH]c2c1 | -96.1* | 6.3% | 10µM* | 10µM* | -1.2%
COc1ccc(OC)c(Nc2cc(C(=O)NCCCN3CCOCC3)c3ccccc3n2)c1 | -62.8* | 12.8% | -12.8% | -7.9% | 7.6%
Cn1c(SCC(=O)N/N=C/c2ccc([N+](=O)[O-])s2)nnc1-c1ccc(Cl)cc1 | ? | ? | ? | 17.8µM* | ?
CC(C)c1ccc2[nH]c3c(c2c1)CCC/C3=N\NC(=O)c1ccncc1 | -52.5* | 14.4% | 0.891µM* | 5.01µM* | -2.1%
COc1ccc(N2CCN(Cc3nc4scc(-c5ccccc5)c4c(=O)[nH]3)CC2)cc1 | 17.5 | 22.6% | 23.5% | -8.7% | -1.4%
COc1cccc(NC(=O)C(Cc2ccccc2)n2cccc2)c1 (centres undefined) | -73.0* | 27.6% | 3.4% | -3.5% | -4.1%
O=C(/C=C/Nc1ccc(Oc2ccccc2Cl)cc1)c1ccco1 | -22.7 | ? | 8.3% | 1.7%[10 µM] | ?
CN1CCN(c2ncc3nc(-c4ccc(F)cc4)c(=O)n(Cc4cccs4)c3n2)CC1 | . | . | ? | 2.1% | .
CC(C)c1ccc(NC(=S)NN2C(C)CCCC2C)cc1 (centres undefined) | 99.0 | ? | 1.58µM* | 6.31µM* | -6.4%
CC1=CC(C)(C)N(C(=O)CN2C(=O)c3ccccc3C2=O)c2ccc(C)cc21 | 0.0 | -1.9% | ? | 20µM* | -7.5%
CCN1CCN(c2ccc(S(=O)(=O)N3CCCCC3)cc2NC(=O)c2cccc(F)c2)CC1 | -15.0 | 7.5% | . | . | -216.5%
C[C@H]1CN([C@@H](C)CO)C(=O)c2cccc(NS(=O)(=O)c3ccc(F)cc3)c2O[C@H]1CN(C)S(=O)(=O)c1cn(C)cn1 | 17.6 | -23.5% | . | . | -0.5%
O=C(CSC1CCCCC1)Nc1nccs1 | 4.0 | -5.0% | -26.6% | 7.8% | 1.4%
COc1ccc(NC(=O)CN(C)C(=O)c2c(C)nn(Cc3ccccc3)c2C)cc1 | 9.7 | 0.3% | . | . | -2.0%
CC1=CC(C)(C)NC(=S)N1c1ccc(C)cc1 | 7.9 | -3.6% | 1.58µM* | 3.55µM* | 8.7%
C=CCn1c(=O)c2ccccc2n2c(=S)[nH]nc12 | 12.0 | 12.7% | -29.2% | -6.2% | -4.1%
Cc1ccc(C(=O)Nc2ccc3c(c2)OCCO3)c(Cl)c1 | ? | -5.8% | 7.94µM* | 5.01µM* | 10.4%
CCOc1ccc(OCC)c(NC(=O)CN2CCN(c3cccc(C)c3)C(C)C2)c1 (centres undefined) | -24.7 | 14.6µM* | 23.6% | -17.8% | ?
CNc1ccc(-c2cc(OC)ccc2OC)cn1 | -5.8 | . | . | . | .
Cc1cccc(OCCOC(=O)c2c(-c3ccccc3)noc2C)c1 | 33.2 | 18.4µM* | ? | -11.2% | 8.2µM*
CC(O)CCC(=O)NNC(=S)Nc1ccccc1 (centres undefined) | -0.6 | 5.7% | -30.4% | -0.5% | ?
CCN(CC)S(=O)(=O)c1ccc2oc(SCC(=O)Nc3cc(C)on3)nc2c1 | -13.8 | 17.1% | . | . | ?
Cc1cccc(NC(=O)c2onc3c2CCCC3)n1 | -3.5 | 4.4% | 2µM* | 5.62µM* | -8.9%
O=C(NNC(=O)c1ccc(S(=O)(=O)N2CCCCC2)cc1)c1ccc(F)cc1 | -1.0 | -3.4% | -9.3% | -1.1% | -15.1%
